Only some compounds are listed: those with a hit (about 12% of all), similar ones and a draw of the others.
RORgamma inh: qHTS for inhibitors of ROR gamma transcriptional activity; Drosophila S2 Gal4-RORgamma UAS-luciferase reporter, 20 h; Potency, µM (titrated, usually from 53.6 µM), hits mostly inhibitors; 310,000 compounds, 5.4% hits; further: nearly all actives have a fitted effect of over 60% in size
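Compounds are pin-transferred onto Drosophila Schneider cells expressing a copper-inducible Gal4–ROR gamma transactivation domain fusion. After 1 hr, copper sulfate is added to 700 uM final; luciferase is read 20 hr later.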
PLK1 PBD inh: qHTS for Inhibitors of PLK1-PDB (polo-like kinase 1 - polo-box domain): Primary Screen; Serine/threonine-protein kinase PLK1 (Homo sapiens), P53350; Plk1 PBD binding of FITC phosphopeptide, fluorescence polarization; Potency, µM, usual class: inhibitors; 360,000 compounds, 2.8% hits; AID 720504, 2013; further: series mostly up to about 57 µM; nearly all actives have a fitted effect of over 65% in size
Sfp inh: qHTS Assay for Inhibitors of Bacillus subtilis Sfp phosphopantetheinyl transferase (PPTase). 4'-phosphopantetheinyl transferase ffp (Bacillus subtilis), Q9F4F7. Biochemical Sfp PPTase activity, qHTS. Potency, µM, actives largely listed as inhibitors. 310,000 compounds, 3.5% hits;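 further: the enzyme is Sfp with the accession as filed and its product quenches rhodamine fluorescence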
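Compounds were incubated with enzyme (final 15 nM) for 15 min at room temperature before substrate addition started the reaction. Fluorescence at 525 nm excitation, 598 nm emission was recorded immediately and after 30 minutes.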
Gal4-VP16 FLuc: VP16 counterscreen qHTS for inhibitors of ROR gamma transcriptional activity; Drosophila S2 Gal4-VP16 UAS-luciferase, luminescence, 20 h; AID 2546, 2010; Potency, µM (top dose mostly 53.6 µM), most hits filed as inhibitors; 310,000 compounds, 3.5% hits;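 further: Gal4-VP16 expression switched on by copper sulfate through the metallothionein promoter; nearly all actives have a fitted effect of over 50% in size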
ALDH1A1 block: qHTS Assay for Inhibitors of Aldehyde Dehydrogenase 1 (ALDH1A1) | 220,000 compounds, 7.3% hits | Potency, µM (series often up to 75.3 µM), usual class: inhibitors | Purified ALDH1A1, NADH fluorescence, propionaldehyde substrate | Aldehyde dehydrogenase 1A1 (Homo sapiens), P00352; active means well fitted inhibition curve with a large enough effect, not every such curve was filed as active; inconclusive means small, poorly fitted or top-dose-only effect, or another doubt; inactive means no such curve, though single readings can be large or run the other way
Target sequence (P00352 whole entry, looked up): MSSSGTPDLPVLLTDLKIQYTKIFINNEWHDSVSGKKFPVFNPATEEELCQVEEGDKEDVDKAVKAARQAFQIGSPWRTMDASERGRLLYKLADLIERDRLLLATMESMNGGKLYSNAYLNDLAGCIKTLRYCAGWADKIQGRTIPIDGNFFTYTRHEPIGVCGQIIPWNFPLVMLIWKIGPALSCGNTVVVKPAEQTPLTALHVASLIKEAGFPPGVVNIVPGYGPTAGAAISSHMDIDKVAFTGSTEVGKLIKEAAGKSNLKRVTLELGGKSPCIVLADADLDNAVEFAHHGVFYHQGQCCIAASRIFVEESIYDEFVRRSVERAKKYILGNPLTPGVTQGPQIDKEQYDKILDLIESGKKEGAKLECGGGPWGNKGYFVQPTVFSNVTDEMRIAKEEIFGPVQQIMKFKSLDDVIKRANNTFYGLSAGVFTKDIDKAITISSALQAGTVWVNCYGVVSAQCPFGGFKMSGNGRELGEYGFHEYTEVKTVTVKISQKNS
Hits are given with their value; 0 = inactive; ? = inconclusive; - = not tested or not shown; ! = repeats disagree; [ ] = remark or other dose. Unless noted, the call rests on the fitted dose curve; in most records, active means well fitted curve in the direction sought with a large enough effect; inconclusive means small, poorly fitted or top-dose-only effect, or another doubt; inactive means no such curve, though single readings can be large; an effect the other way counts as inactive or inconclusive.

SMILES	RORgamma inh	PLK1 PBD inh	Sfp inh	Gal4-VP16 FLuc	ALDH1A1 block
CSc1ccc(-c2nc(O)c3cnccn23)cc1	0	0	0	0	?
CCC(c1nnnn1C1CCCC1)N1CCN(C/C=C/c2ccccc2)CC1 (centres undefined)	-	0	-	-	-
Oc1c(C(Nc2nccs2)c2ccc(C(F)(F)F)cc2)ccc2cccnc12 (centres undefined)	0.56µM	0	0	1µM	0
COc1cccc(C(=O)Nc2sc3c(c2C#N)CCN(C(C)=O)C3)c1	0	24µM	40µM	0	8.9µM
O=C(Nc1cccc(S(=O)(=O)N2CCCC2)c1)c1ccco1	-	0	-	-	-
O=[N+]([O-])c1cccc(COc2cccc(CN3CCCCC3)c2)c1	-	0	-	-	-
O=C(COC(=O)c1ccccc1C(=O)c1ccc(Cl)c([N+](=O)[O-])c1)NC1CCCCCC1	4.5µM	0	0	?	14µM
Cc1ccc(Cn2c(SCC(C)C)nc3c2c(=O)[nH]c(=O)n3C)cc1	0	24µM	35µM	0	28µM
COc1ccc(CNc2cc(-c3ccoc3)ncn2)c(OC)c1	0	-	45µM	0	25µM
CC(C)CN1CCC2(CC1)CCN(C(=O)c1cnccn1)CC2	0	-	0	0	0
O=C(N/N=C/c1cc(Cl)cc([N+](=O)[O-])c1O)C1CC1	0.631µM	0	0	2µM	?
CC(C)[C@H]1COCCS(=O)(=O)N1Cc1ccccc1-c1ccccc1	-	23.8µM	-	-	-
Brc1ccc(Cn2c(-c3ccc(Br)o3)nc3ccccc32)o1	0	0	?	0	0
CCCCCCCCCCCCCCCC(=O)OC[C@@H](COP(=O)([O-])OCC[N+](C)(C)C)OC(=O)CCCCCCCCCCCCCCC	0	-	0	0	-
COc1cccc(NC(=S)NCc2ccccc2)c1	10µM	0	0	8.9µM	-
CC(SCc1cc(=O)n2c([nH]c3ccccc32)c1C#N)C(=O)O (centres undefined)	0	13.4µM	0	0	0
CCCOc1ccc(-c2nnc(-c3cccs3)o2)cc1	5µM	0	0	?	?
CC(=O)O[C@@H]1[C@@]2(C)O[C@H]2CC[C@]23O[C@H]2[C@H](OC3=O)C2=C(C)C(=O)O[C@@]21O	?	0	0	?	28µM
Cc1cccnc1NC(=S)NC(=O)/C=C/c1ccccc1	4.5µM	0	0	6.3µM	0
NC(=O)c1ccc(-c2ccc(N3C(c4ccsc4)=Cc4ccc(F)cc4C3CC(=O)c3ccco3)cc2)cc1 (centres undefined)	-	0	-	-	-
CCCCn1c(-c2csc3c2CCC(C)C3)n[nH]c1=S (centres undefined)	0.794µM	0	0	2.51µM	15.8µM
CCC(=O)N1CCc2cc(S(=O)(=O)N3CCc4ccccc4C3)ccc21	0	0	0	0	?
COC(=O)c1ccc2c(=O)n(NC(C)=O)c(=S)[nH]c2c1	0	0	4µM	0	?
CCOC(=O)CC(=O)CSc1ncnc2c1cnn2-c1ccccc1	?	0	0	0	22µM
Cc1ccc(S(=O)(=O)N2CC3C(=O)CC(c4ccccc4)N(S(=O)(=O)c4ccc(C)cc4)C3CC2c2cccc(Cl)c2)cc1 (centres undefined)	-	0	-	-	-
SMILES	RORgamma inh	PLK1 PBD inh	Sfp inh	Gal4-VP16 FLuc	ALDH1A1 block
O=C(NCc1ccccc1)c1ccc2c(c1)C(=O)N(Cc1ccncc1)C2=O	0	0	0	0	?
O=C(COc1ccccc1Cl)NC(=S)Nc1ccccc1N1CCCC1	5.6µM	0	0	7.9µM	-
N#Cc1c(Nc2ccccc2)s[nH]c1=O	?	0	20µM	11µM	-
O=S(=O)(c1cccs1)N1CCN(CC(O)COC2CCCc3ccccc32)CC1 (centres undefined)	0	0	0	0	?
CC(C)CC1NC(=O)C(CCCN)NC(=O)C(C(C)C)NC(=O)C2CCCN2C(=O)C(Cc2ccccc2)NC(=O)C(CC(C)C)NC(=O)C(CCCN)NC(=O)C(C(C)C)NC(=O)C2CCCN2C(=O)C(Cc2ccccc2)NC1=O (centres undefined)	0.0891µM	-	0	0.282µM	0
CC(C)[C@H](NC(=O)OC(C)(C)C)[C@@H](O)CC(=O)OC(C)(C)C	0[10 µM]	-	0	0[10 µM]	0[13.5 µM]
O=C(Nc1nnc(-c2ccco2)o1)c1ccc(Cl)cc1	0.35µM	0	0	0.63µM	0
O=C1CCCCCN1C(=O)c1ccc(C(=O)N2CCCCCC2=O)cc1	0	30µM	0	0	0
CO[C@@H]1COC(=O)[C@@H](C)COC(=O)[C@@H](C)NC(=O)C/C=C\[C@@H]1C	0[10 µM]	-	0	0[10 µM]	0[13.5 µM]
Cc1nnc(Sc2cc(NCCO)c([N+](=O)[O-])c3nonc23)s1	3.2µM	2.4µM	6.3µM	?	0
O=Cc1cnc(N2CCCCC2)s1	0	0	0	0	3.5µM
CCc1cccc(C)c1NC(=O)COC(=O)c1c2c(nc3ccccc13)/C(=C\c1cccs1)CCC2	?	0	0	0	0
COc1cc(/C=C(\CC(=O)O)c2nc3ccccc3s2)cc(OC)c1O	0	0	35µM	0	?
O=C(Oc1ccc(Cl)c2cccnc12)N1CCOCC1	0	0	0	0	0
Cn1nc(-c2ccc(NCCO)c([N+](=O)[O-])c2)c2ccccc2c1=O	0	0	0	0	?
C=CCn1c(SC2CCOC2=O)nc2sc(C)c(C)c2c1=O (centres undefined)	0	0	0	0	0
O=C(/C=C/c1ccco1)Nc1cccnc1	0	0	25µM	0	28µM
Cc1ccc(S(=O)(=O)Nc2cc(C(=O)NCCN3CCCC3)ccc2N2CCCCC2)cc1	0	0	0	0	?
Cc1cc(C)c2sc(N(CCN(C)C)C(=O)CCS(=O)(=O)c3ccccc3)nc2c1	?	0	0	?	-
O=C(Nc1ccccc1N1CCCC1)c1cc2ccccc2o1	0	0	0	0	28.2µM
CCOC(=O)c1c(C)n(OCc2ccccc2)c2ccc3c(no[n+]3[O-])c12	0[0.365 µM]	0	79µM	-	0
COc1ccc(-c2nnc(NC(=O)c3ccccc3C)o2)cc1	0.631µM	0	0	0.794µM	-
CC(C)N(C)C	0	-	-	0	0
CC(C)(C)c1cc(=O)n2c(C#N)c(C#N)nc2[nH]1	0	0	0	0	?
O=C(Nc1cnc2ccccc2c1)N1CCOCC1	0	26.7µM	0	0	0
SMILES	RORgamma inh	PLK1 PBD inh	Sfp inh	Gal4-VP16 FLuc	ALDH1A1 block
CN(C)S(=O)(=O)c1cccc(-c2cn3cc(Cl)ccc3n2)c1	0	0	0	?	?
CC(C)[C@@H](CC(=O)N[C@@H]1CCCC[C@H]1C(=O)N[C@H](CC(=O)N[C@@H](CCC(=O)O)CC(=O)O)Cc1c[nH]c2ccccc12)NC(=O)C[C@H](Cc1c[nH]c2ccccc12)NC(=O)[C@@H]1CCCC[C@H]1N	0	-	0	0	0
Cc1cc2oc(=O)c(CC(=O)O)c(C)c2c2occ(C(C)(C)C)c12	0	30µM	0	0	-
COc1ccc(-n2c(N)c(C(=O)NCc3ccco3)sc2=S)cc1	0	0	0	0	?
COc1cc(OC)cc(-n2nnnc2SCC(=O)N2CCCC2)c1	0	0	0	0	0
COc1cc(C(=S)N2CCOCC2)ccc1OC(=O)c1ccccc1C	?	0	0	0	-
Cc1cc2c(c(=O)o1)C(C(C)C)C(C#N)=C(N)O2 (centres undefined)	0	0	0	0	?
CCOC(=O)c1cnn(-c2cc(Oc3ccccc3)ncn2)c1N	0	0	0	0	0

High-throughput results as filed in PubChem.
